# From PubChem BioAssay
# Test: compound effects on differentiated 3T3-L1 adipocyte viability – cell-based, 3T3-L1 adipocytes, calcein-AM fluorescence, 48 h, basal, profiling panel (AID 1163)
# Details: 3T3-L1 adipocytes viability, higher = more signal
# Note: test concentration not given here.
row,Structure (SMILES),z-score
1,CC(C)C(=O)N[C@H]1CCCN1C(=O)C=Cc1ccccc1,-0.578
2,CCOC(=O)[C@H](CC(C)C)NC(=O)CCC1CC(OC(=O)NCc2ccc3c(c2)OCO3)CC2(CCCC(COC(=O)NCCC(C)C)O2)O1 (some centres undefined),-0.0921
3,COC(=O)CC=C[C@@H](C)[C@@H](C=NOC[C@@H](O)COCc1ccco1)NS(=O)(=O)c1ccc(C)cc1,-0.295
4,CON=C(C)CCN1CCCCc2nc(C)c(C)cc21,-0.269
5,CC(=O)OC[C@H]1O[C@H](CCON=C(C)C)C=C[C@@H]1OC(C)=O,0.0363
6,O=C1CCCC=C1C(O)C1CCCCC1 (centres undefined),-0.464
7,COC(=O)CC=C[C@@H](C)[C@@H](C=NOC[C@@H](C)[C@H](OCc1ccccc1)C(C)C)OC,-0.0404
8,COC(=O)[C@H](C)NC(=O)CC=C[C@@H](C)[C@@H]1C=C[C@H](O)[C@@H](CO)O1,-0.586
9,C[C@@H](c1ccccc1)N1C(=O)[C@H]2[C@H]3[C@H](O)[C@H](O)CC(=NOCc4ccccc4)[C@@H]3CC[C@H]2C1=O,-0.0375
10,O=C1[C@H]2[C@H]3[C@H](O)[C@H](O)CC(=NOC[C@@H](O)COCc4ccco4)[C@@H]3CC[C@H]2C(=O)N1Cc1ccc2c(c1)OCO2,0.0548
11,CCCNC(=O)OC[C@H]1O[C@H](CCON=C2C[C@@H](O)[C@@H](O)[C@@H]3[C@@H]4C(=O)N(CC)C(=O)[C@@H]4CC[C@@H]23)C=C[C@@H]1Oc1ccc(OC)cc1,0.206
12,CC(C)CON=C1C[C@@H](O)[C@@H](O)[C@@H]2[C@@H]3C(=O)N(Cc4ccc5c(c4)OCO5)C(=O)[C@@H]3CC[C@@H]12,-0.724
13,COc1ccc(COC(=O)NN=C2C[C@@H](O)[C@@H](O)[C@@H]3[C@@H]4C(=O)N([C@@H](C)c5ccccc5)C(=O)[C@@H]4CC[C@@H]23)cc1,0.0685
14,C[C@@H]1CC[C@H]2C(=O)N3[C@@H](CC[C@@H](C)[C@@H]3c3ccc(Br)cc3)C(=O)N2[C@H]1c1ccc(Br)cc1,-0.42
15,CCOC(=O)CCN1C(=O)[C@H]2[C@H]3[C@H](O)[C@H](O)CC(=O)[C@@H]3CC[C@H]2C1=O,0.314
16,COC(=O)[C@H](CCSC)NC(=O)CC=C[C@@H](C)CO,-0.169
17,CCOC(=O)[C@H](Cc1ccccc1)NC(=O)CCC1CC(OC(=O)NCc2cccc3ccccc23)CC2(CCCC(COC(=O)NCCOc3ccccc3)O2)O1 (some centres undefined),0.0331
18,COc1ccc(COC(=O)NN=C2C[C@@H](O)[C@@H](O)[C@@H]3[C@@H]4C(=O)N(c5cccc(Oc6ccccc6)c5)C(=O)[C@@H]4CC[C@H]23)cc1,0.487
19,COc1ccc(OC[C@@H]2CC3[C@@H](c4ccc(Br)cc4)[C@H](C)CC[C@H]3C(=O)O2)cc1 (some centres undefined),0.0081
20,COC(=O)[C@H](C)NC(=O)CCC1CC(OC(=O)NCc2cccc3ccccc23)CC2(CCCC(COC(=O)NCCc3ccccc3OC)O2)O1 (some centres undefined),-1.02
21,COc1ccc(OC[C@@H](CO)OC)cc1,0.363
22,COc1ccc(COC(=O)NN=C2C[C@@H](O)[C@@H](O)[C@@H]3[C@@H]4C(=O)N(C[C@@H]5CCCO5)C(=O)[C@@H]4CC[C@@H]23)cc1,-0.825
23,CCOC(=O)[C@H](CC(C)C)NC(=O)CCC1CC(OC(=O)NCc2ccc3c(c2)OCO3)CC2(CCCC(COC(=O)NCCOc3ccccc3)O2)O1 (some centres undefined),-0.36
24,C=CC[C@@H]1C=C[C@H](ON=C(C)CCN2CCCCc3nc(C)c(C)cc32)[C@@H](CO)O1,-0.7
25,C[C@@H](c1ccccc1)N1C(=O)[C@H]2[C@H]3[C@H](O)[C@H](O)CC(=NOC[C@@H](O)COCc4ccco4)[C@H]3CC[C@H]2C1=O,0.565
26,COc1ccc(O[C@H]2C=C[C@@H](C#Cc3ccccc3)O[C@@H]2CO)cc1,0.956
27,COC(=O)[C@@H]1CC[C@H](C)[C@@H](c2ccc(Br)cc2)N1C[C@@H](O)CN=[N+]=[N-],0.379
28,CC(C)=CCCC(C)=CCON=C1C[C@@H](O)[C@@H](O)[C@@H]2[C@@H]3C(=O)N(Cc4ccc5c(c4)OCO5)C(=O)[C@@H]3CC[C@@H]12,0.603

# Test: compound effects on hepatocellular carcinoma cell viability – HepG2, calcein-AM fluorescence, 48 h, basal, profiling panel (AID 1164)
# Details: higher = more signal
row,Structure (SMILES),z-score
1,C=CC[C@@H]1C=C[C@H](ON=CC[C@@H]2C=C[C@H](OC(C)=O)[C@@H](COC(C)=O)O2)[C@@H](CO)O1,0.347
2,C=CC[C@@H]1C=C[C@H](ON=C(C)CCN2CCCc3nc(C)c(C)cc32)[C@@H](CO)O1,0.0526
3,CC(=O)OC[C@H]1O[C@H](CC=NO[C@H](C)c2cn([C@@H]3COC[C@H]3O)nn2)C=C[C@@H]1OC(C)=O,0.631
4,CC(=O)OC[C@H]1O[C@H](CCON=C(C)CCN2CCCc3nc(C)c(C)cc32)C=C[C@@H]1OC(C)=O,-0.667
5,CO[C@H]1COC(=O)[C@H](CCSC)NC(=O)CC=C[C@@H](C)[C@H](OC)COC(=O)[C@@H](OCc2ccccc2)C=C[C@@H]1C,-1.1
6,CN1CCc2nc(-c3ccccc3)c(-c3ccccc3)cc2C1,0.135
7,CON=C(C)CCN1CCc2nc(-c3ccccc3)c(-c3ccccc3)cc2C1,0.0133
8,CCN1C(=O)[C@H]2[C@@H]3C(=CC[C@H]2C1=O)C(=O)[C@H]1O[C@H]1[C@H]3O,-0.929
9,CC(C)C(=O)N[C@H]1CCCN1C(=O)C=Cc1ccccc1,0.176
10,CCOC(=O)[C@H](CC(C)C)NC(=O)CCC1CC(OC(=O)NCc2ccc3c(c2)OCO3)CC2(CCCC(COC(=O)NCCC(C)C)O2)O1 (some centres undefined),-0.231
11,COC(=O)CC=C[C@@H](C)[C@@H](C=NOC[C@@H](O)COCc1ccco1)NS(=O)(=O)c1ccc(C)cc1,0.3
12,CON=C(C)CCN1CCCCc2nc(C)c(C)cc21,0.564
13,CC(=O)OC[C@H]1O[C@H](CCON=C(C)C)C=C[C@@H]1OC(C)=O,-0.0004
14,O=C1CCCC=C1C(O)C1CCCCC1 (centres undefined),-0.22
15,COC(=O)CC=C[C@@H](C)[C@@H](C=NOC[C@@H](C)[C@H](OCc1ccccc1)C(C)C)OC,-0.0472
16,COC(=O)[C@H](C)NC(=O)CC=C[C@@H](C)[C@@H]1C=C[C@H](O)[C@@H](CO)O1,0.583
17,C[C@@H](c1ccccc1)N1C(=O)[C@H]2[C@H]3[C@H](O)[C@H](O)CC(=NOCc4ccccc4)[C@@H]3CC[C@H]2C1=O,-0.628
18,O=C1[C@H]2[C@H]3[C@H](O)[C@H](O)CC(=NOC[C@@H](O)COCc4ccco4)[C@@H]3CC[C@H]2C(=O)N1Cc1ccc2c(c1)OCO2,0.579

row,Structure (SMILES),z-score
1,CCCNC(=O)OC[C@H]1O[C@H](CCON=C2C[C@@H](O)[C@@H](O)[C@@H]3[C@@H]4C(=O)N(CC)C(=O)[C@@H]4CC[C@@H]23)C=C[C@@H]1Oc1ccc(OC)cc1,-0.652
2,CC(C)CON=C1C[C@@H](O)[C@@H](O)[C@@H]2[C@@H]3C(=O)N(Cc4ccc5c(c4)OCO5)C(=O)[C@@H]3CC[C@@H]12,-0.211
3,COc1ccc(COC(=O)NN=C2C[C@@H](O)[C@@H](O)[C@@H]3[C@@H]4C(=O)N([C@@H](C)c5ccccc5)C(=O)[C@@H]4CC[C@@H]23)cc1,-0.966
4,C[C@@H]1CC[C@H]2C(=O)N3[C@@H](CC[C@@H](C)[C@@H]3c3ccc(Br)cc3)C(=O)N2[C@H]1c1ccc(Br)cc1,-0.0355
5,CCOC(=O)CCN1C(=O)[C@H]2[C@H]3[C@H](O)[C@H](O)CC(=O)[C@@H]3CC[C@H]2C1=O,-0.0609
6,COC(=O)[C@H](CCSC)NC(=O)CC=C[C@@H](C)CO,0.0826
7,CCOC(=O)[C@H](Cc1ccccc1)NC(=O)CCC1CC(OC(=O)NCc2cccc3ccccc23)CC2(CCCC(COC(=O)NCCOc3ccccc3)O2)O1 (some centres undefined),-0.175
8,COc1ccc(COC(=O)NN=C2C[C@@H](O)[C@@H](O)[C@@H]3[C@@H]4C(=O)N(c5cccc(Oc6ccccc6)c5)C(=O)[C@@H]4CC[C@H]23)cc1,-0.634
9,COc1ccc(OC[C@@H]2CC3[C@@H](c4ccc(Br)cc4)[C@H](C)CC[C@H]3C(=O)O2)cc1 (some centres undefined),0.139
10,COC(=O)[C@H](C)NC(=O)CCC1CC(OC(=O)NCc2cccc3ccccc23)CC2(CCCC(COC(=O)NCCc3ccccc3OC)O2)O1 (some centres undefined),-1.44
11,COc1ccc(OC[C@@H](CO)OC)cc1,0.647
12,COc1ccc(COC(=O)NN=C2C[C@@H](O)[C@@H](O)[C@@H]3[C@@H]4C(=O)N(C[C@@H]5CCCO5)C(=O)[C@@H]4CC[C@@H]23)cc1,0.245
13,CCOC(=O)[C@H](CC(C)C)NC(=O)CCC1CC(OC(=O)NCc2ccc3c(c2)OCO3)CC2(CCCC(COC(=O)NCCOc3ccccc3)O2)O1 (some centres undefined),-1.78
14,C=CC[C@@H]1C=C[C@H](ON=C(C)CCN2CCCCc3nc(C)c(C)cc32)[C@@H](CO)O1,-0.389
15,C[C@@H](c1ccccc1)N1C(=O)[C@H]2[C@H]3[C@H](O)[C@H](O)CC(=NOC[C@@H](O)COCc4ccco4)[C@H]3CC[C@H]2C1=O,-0.187
16,COc1ccc(O[C@H]2C=C[C@@H](C#Cc3ccccc3)O[C@@H]2CO)cc1,-1.03
17,COC(=O)[C@@H]1CC[C@H](C)[C@@H](c2ccc(Br)cc2)N1C[C@@H](O)CN=[N+]=[N-],-0.494
18,CC(C)=CCCC(C)=CCON=C1C[C@@H](O)[C@@H](O)[C@@H]2[C@@H]3C(=O)N(Cc4ccc5c(c4)OCO5)C(=O)[C@@H]3CC[C@@H]12,-0.53
